# In ChEMBL document CHEMBL3988442, “University of Dundee, Small-Polar-MMV Screening Library” (2021):
# The whole screen tested about 48,000 compounds, of which about 13,000 (27%) showed an effect of 50% or more. The list shows a part of the results.
# Tested on: Wolbachia pipientis
# Experiment: Anti-Wolbachia Cell-Based Screen
# Assay type: functional
# Design: scale not given: in the data most compounds retested in dose-response had high values
# Conditions: 5 µM
row,Structure (SMILES),Percent Effect
1,O=C(c1ccncc1)N1C[C@@H]2CC[C@H](C1)N(C(=O)N1CCOCC1)C2,7.35%
2,CCC(CNC(=O)c1ccc(=O)[nH]n1)N1CCc2ccccc2C1 (stereo unspecified),-13.41%
3,CN(C)c1ccc(-c2noc([C@@H]3CCCN3)n2)cn1,4.635%
4,Cn1ccnc1COc1ccc(CN2CCN(CCO)CC2)cc1,-5.223%
5,CNC(=O)c1cnc(/C=C/c2ccc(O)c(OC)c2)s1,0.2416%
6,CC(C)c1nc(C2CCCN(C(=O)c3ccc4nccn4c3)C2)no1 (stereo unspecified),-6.875%
7,CN(CC(=O)Nc1nc2c(s1)CCCCCC2)C(=O)c1ccco1,-14.29%
8,COc1ccccc1C(C(=O)O)N1CCCN(C2CCCC2)CC1 (stereo unspecified),-24.96%
9,CNC(=O)C1Cn2ccnc2C2(CCN(CCF)CC2)O1 (stereo unspecified),3.54%
10,Cc1ccn(CCC(=O)NCc2ccco2)n1,113.3%
11,O=C(O)C(F)(F)F.O=C(O)C(F)(F)F.O=C(O)C(F)(F)F.c1ccc(CN2CCc3ncnc(N4CCCC4)c3CC2)nc1,8.605%
12,c1csc(-c2nc(CN3CCOC(Cn4cccn4)C3)co2)c1 (stereo unspecified),6.391%
13,COc1ccc(-c2nnc([C@H]3CCN(C4CCC4)C3)o2)cc1,-7.791%
14,CCOc1ncnc2c1CCN(Cc1csc(C)n1)CC2.O=C(O)C(F)(F)F,7.701%
15,Cn1cccc1C(=O)NCc1cnc2n1CCN(C(=O)N1CCCC1)C2,10.49%
16,CC(C)=CCC1(C(=O)O)CCCN(c2cc(N)ncn2)C1 (stereo unspecified),-4.514%
17,Cc1nn(CCC(=O)N2CCN(Cc3cnn(C)c3C)CC2)c(C)c1Br,118.1%
18,COc1nccnc1N1CCC2(CC1)[C@H](O)C[C@@H]2OCCN(C)C,-0.5657%
19,O=C(c1cccnc1O)N1CCOC(c2ccc(Cl)cc2)C1 (stereo unspecified),-6.348%
20,CN(C)[C@@H]1CN(C(=O)CCc2ccccc2)[C@@H]2CCCO[C@H]12.O=C(O)C(F)(F)F,98.44%
21,CNS(=O)(=O)CCNC(=O)[C@@]12CNC[C@@H]1CN(C1CCCC1)C2,-0.715%
22,CC1(C)CN(Cc2c[nH]c(CC3CCCC3)n2)CC[C@]1(C)O,-6.969%
23,COc1cnc(N2CC(N3CCOCC3)C2)nc1-c1ccnn1C,-5.867%
24,O=S(=O)(c1ccccc1Cl)N1CCc2nc(C3CCNCC3)ncc2C1,-5.628%

row,Structure (SMILES),Percent Effect
1,COCC1CC2(CCN(Cc3ccoc3)CC2)CN1Cc1ccccn1 (stereo unspecified),97.98%
2,CCOc1ccc(C(=O)Nc2c(C)nc3scc(C)n3c2=O)cc1,-3.66%
3,CCNC(=O)NC(C)(C)C(=O)NCc1cccc(N2CC=CC2)c1,1.796%
4,CCSCCC(C)N(C)C(=O)c1ccc(C)o1 (stereo unspecified),3.019%
5,COCc1cccc(C(=O)N2CCN(C3=NCC(C)(C)S3)CC2)c1,0.6755%
6,O=C(C1CCCO1)N1CCc2ncnc(NC3CCC3)c2CC1.O=C(O)C(F)(F)F (stereo unspecified),103.9%
7,CCCn1nc2c(cc1=O)CN(CCCS(N)(=O)=O)CC2,-2.42%
8,CC(C)n1ccnc1C1CCN(C(=O)c2cc[nH]n2)CC1,7.968%
9,CC1(C)Cc2nc(C(C)(C)C)ncc2C(NC(=O)C2(N)CC2)C1 (stereo unspecified),76.58%
10,NC(=O)Cc1ccc(OCc2noc(C(=O)N3CCCC3)n2)cc1,130.8%
11,Cc1cc(CN2CCN(C(=O)c3sccc3C3CC3)CC2)no1,143.4%
12,CC(C)c1noc(CS(=O)(=O)CC(=O)NCc2ccccc2)n1,-6.671%
13,CC(C)N1CCC(N2CCN(C3CCC3)CC2CCO)CC1 (stereo unspecified),3.855%
14,COCCn1cc(NCc2cccc3cn[nH]c23)cn1,-36.74%
15,Cc1cnn(C2CN(Cc3nc(-c4ccsc4)no3)C2)c1,107.2%
16,CCOC(C)C(=O)Nc1ccc2c(ccn2CC)c1 (stereo unspecified),-6.658%
17,CS(=O)(=O)NCCNc1ncnc2cccc(F)c12,8.452%
18,Cc1cnn(C2CCCN(C(=O)CCc3ccncc3)C2)c1 (stereo unspecified),119.7%
19,O=C(CCc1cscn1)N1CCCC(c2ccn[nH]2)C1 (stereo unspecified),-4.951%
20,COCCOc1ncccc1NCc1nc2ccccc2n1C,92.25%
21,O=C(c1cccnc1)N1CCC2(CNS(=O)(=O)c3cnccc3O2)C1 (stereo unspecified),123.8%
22,CSCC(C)(O)CNC(=O)c1cc(Cl)ccc1Cl (stereo unspecified),2.772%
23,NC(=O)CCn1cc(CNCCCc2csc(N)n2)c2ccccc21,2.752%
24,Cc1cccc(CNC[C@H]2COCc3nc4cccnc4n32)n1,-11.24%

row,Structure (SMILES),Percent Effect
1,O=C(NC1CCCC1)[C@@H]1C[C@@H]2CCN(Cc3ccoc3)C[C@H]2O1.O=C(O)C(F)(F)F,111.5%
2,O=C1NCCCCC1Sc1ccc(F)cc1F (stereo unspecified),103.3%
3,COc1ccc2[nH]nc(CN3CCC(C(C)N4CCCC4)CC3)c2c1 (stereo unspecified),-10.16%
4,NC(=O)NCC(=O)N1CCC(c2cc(-c3ccccc3Cl)n[nH]2)CC1,9.084%
5,CCN1CCN(C2CCN(C(C(N)=O)c3ccccc3)CC2)C1=O (stereo unspecified),-3.87%
6,Cc1cncc(CN2C[C@@H](O)[C@H](Oc3ccccc3)C2)c1,132.9%
7,CCN1CCN(Cc2ccnc(-c3cccnc3)n2)CC1.O=C(O)CC(O)(CC(=O)O)C(=O)O,-7.954%
8,Cc1nc2n(n1)CC(NCc1nc(-c3cccs3)no1)CC2 (stereo unspecified),-19.82%
9,CCN1CCC(NN2CCN(C)CC2)CC1,4.072%
10,CCNC(=O)c1cc(OC)c2cc(F)cc(C)c2n1,114.2%
11,CN1CCN([C@@H]2CCN(CC3CCOC3)[C@H]2Cc2cnn(C)c2)CC1.O=C(O)C(F)(F)F.O=C(O)C(F)(F)F.O=C(O)C(F)(F)F (stereo partly specified),-10.32%
12,CCc1nc(C)c(-c2nccn2CC2CCN(C3CCCC3)CC2)[nH]1,-19.3%
13,CCc1nc(C)c(CN2CCCC(c3nn(C)c(=O)n3CC)C2)[nH]1 (stereo unspecified),1.561%
14,Cn1ccnc1CN1C[C@H]2CN(S(=O)(=O)c3ccccc3)CCN2C1=O,0.6101%
15,COc1cccc2c1OCC(C(=O)N1CCC(N3CCOC3=O)CC1)C2 (stereo unspecified),-3.402%
16,Cc1ccc(-c2csc3c(=O)[nH]c(N4CCCC(C(=O)O)C4)nc23)cc1 (stereo unspecified),13.24%
17,O=C(NC1CCCC1)c1nc2c(o1)CN(C(=O)CO)C2,-3.342%
18,CCOC(=O)N1CCC(OC)c2ccccc2N(CC(=O)NC)C(=O)C1 (stereo unspecified),117.4%
19,CC1CCC(NS(=O)(=O)CC(=O)NC2(C(N)=O)CCCC2)CC1 (stereo unspecified),92.28%
20,CN(C)C(=O)[C@@]12CCO[C@@H]1CCN(Cc1ccc3c(c1)OCO3)C2.O=C(O)C(F)(F)F,104.9%
21,COCC(NC(=O)c1cc(NC(C)=O)ccc1Cl)c1ccccn1 (stereo unspecified),-0.4749%
22,Cc1csc(CN(CC2CCCO2)C(=O)c2cccnc2C)n1 (stereo unspecified),-5.515%
23,CN(C)C(=O)c1noc2c1CN(C(=O)CCCN1CCCCC1)CC2,-13.23%
